Records with an inconclusive call do not appear. A number with no mark means an inactive call. Active and inactive are the calls of the source. The call rests on the fitted dose curve; in most records, active means well fitted inhibition curve with a large enough effect; inconclusive means small, poorly fitted or top-dose-only effect; inactive means flat fitted curve, though single readings scatter.
Each compound was assayed against Dual specificity protein kinase CLK4 (Homo sapiens) (UniProt Q9HAZ1) (assay: Reaction Biology data for inhibitors of CLK4: Probe SAR). Conditions: Reaction Biology CLK4 kinase assay, 10 uM ATP; series mostly up to 10 µM; activity change, negative = inhibition: at the top concentration.
From the text: Alternative splicing of pre-mRNAs plays a major role in the regulation of eukaryotic gene expression. Alternative splicing is now thought to be one of the primary reasons for the complexity of higher organisms leading to an average of three protein isoforms per gene. Aberrant splicing can lead to a number of diseases and is known to play a role in rare genetic diseases such as progeria syndrome. Hutchinson-Gilford Progeria Syndrome (HGPS) is a pediatric premature aging disease caused by a spontaneous mutation in the lamin A/C (LMNA) gene due to a single point mutation in the lamin A gene effecting 1 in 4 million people. To identify both specific splicing modulators of the lamin A gene as well as general splicing modulators, a cell-based HTS assay was developed using a minigene reporter system (AIDs, 1459 & 1487). […] This AID summarizes the characterization of lead compounds in Clk4. NIH Molecular Libraries Probe Production Centers Network [MLPCN] NIH Chemical Genomics Center [NCGC] MLPCN Grant: MH084827 Assay Submitter (PI): Tom Misteli
Compound IC50s were determined at Reaction Biology (http://www.reactionbiology.com) with ten concentration points starting at 10 uM in the assay using a 3-fold dilution series. The control compound staurosporine was also tested in the 10-dose IC50 mode with the same 3-fold serial dilution, again starting at 10 uM. All kinase reactions were performed using 10 uM ATP in the assay. 100% activity was taken from kinase reactions with DMSO alone (the vehicle used for compound stock solutions).

Sequence of Dual specificity protein kinase CLK4 (Homo sapiens) (Q9HAZ1 whole entry, looked up, canonical isoform): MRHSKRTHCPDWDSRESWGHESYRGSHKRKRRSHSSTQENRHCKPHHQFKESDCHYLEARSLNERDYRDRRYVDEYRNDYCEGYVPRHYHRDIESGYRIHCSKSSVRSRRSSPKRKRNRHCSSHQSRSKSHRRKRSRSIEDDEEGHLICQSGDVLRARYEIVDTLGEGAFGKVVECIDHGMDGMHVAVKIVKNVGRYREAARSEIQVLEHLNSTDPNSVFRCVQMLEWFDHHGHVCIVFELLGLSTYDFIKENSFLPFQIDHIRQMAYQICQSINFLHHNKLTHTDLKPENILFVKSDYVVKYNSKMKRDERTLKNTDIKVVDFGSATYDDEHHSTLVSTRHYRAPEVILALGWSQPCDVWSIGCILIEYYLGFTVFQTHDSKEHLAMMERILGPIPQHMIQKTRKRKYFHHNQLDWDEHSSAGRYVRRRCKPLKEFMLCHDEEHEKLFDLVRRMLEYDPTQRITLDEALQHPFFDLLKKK

Question: Which Potency does the source give for c1cncc(CNc2nccc(-c3ccc4c(c3)OCO4)n2)c1 here?
Answer: The Potency was 15.9 nM (active).

Question: How did the Potency turn out when c1nc(NCC2CCCO2)c2cc(-c3ccc4c(c3)OCO4)ccc2n1 (configuration not stated) was run?
Answer: Its Potency is 50.1 nM (active).

Question: For Cc1nc(CN(C)c2ncnc3ccc(-c4ccc5c(c4)OCO5)cc23)cs1, which Potency is on record?
Answer: The Potency was 15.9 nM (active).

Question: Cc1nc(CN(C)c2ncnc3ccc(-c4ccc5[nH]ncc5c4)cc23)cs1 was tested. Which Potency did it give?
Answer: The Potency was 37.7 nM (active).

Question: With c1cc(-c2ccc3c(c2)OCO3)nc(Nc2ccc3c(c2)OCO3)n1 as the compound, how does the Potency read?
Answer: The Potency was 74.8 nM (active).

Question: For Clc1ccc(CNc2nccc(-c3ccc4[nH]ncc4c3)n2)cc1Cl, which Potency is on record?
Answer: The Potency was 30.3 nM (active).

Question: For Clc1ccc(CNc2ncncc2-c2ccc3c(c2)OCO3)cc1Cl, which Potency is on record?
Answer: Its Potency is 526 nM (active).

Question: COc1ccc(-c2ccnc(NCc3ccc(Cl)c(Cl)c3)n2)cc1OC was tested. Which “activity change, negative = inhibition” value did it give?
Answer: The value was -40.9%.

Question: COc1ccc(-c2ccnc(NCc3ccc(Cl)c(Cl)c3)n2)cc1 was tested. Which Potency did it give?
Answer: The Potency was 91.7 nM (active).

Question: Which Potency does the source give for Clc1cc(Cl)cc(CNc2ncncc2-c2ccc3c(c2)OCO3)c1 here?
Answer: The Potency was 68.2 nM (active).

Question: c1cncc(CNc2nccc(-c3ccc4[nH]ncc4c3)n2)c1 was tested. Which Potency did it give?
Answer: Its Potency is 60 nM (active).

Question: How did the Potency turn out when FC(F)(F)c1cccc(Nc2nccc(-c3ccc4c(c3)OCO4)n2)c1 was run?
Answer: The Potency was 41.7 nM (active).

Question: Brc1ccc(CNc2nccc(-c3ccc4c(c3)OCO4)n2)cc1Br was tested. Which Potency did it give?
Answer: Its Potency is 17.7 nM (active).

Question: How did the Potency turn out when COc1cccc(-c2ccnc(NCc3ccc(Cl)c(Cl)c3)n2)c1 was run?
Answer: The Potency was 3860 nM (active).

Question: c1cncc(CNc2ccnc(-c3ccc4cn[nH]c4c3)n2)c1 was tested. Which Potency did it give?
Answer: The Potency was 1290 nM (active).

Question: Which Potency does the source give for Clc1ccc(CNc2nccc(-c3ccc4c(c3)OCCO4)n2)cc1Cl here?
Answer: The Potency was 13.1 nM (active).

Question: Which Potency does the source give for FC(F)(F)c1cc(Br)cc(Nc2nccc(-c3ccc4c(c3)OCO4)n2)c1 here?
Answer: Its Potency is 85.5 nM (active).

Question: With Brc1cc(Br)cc(CNc2nccc(-c3ccc4c(c3)OCO4)n2)c1 as the compound, how does the Potency read?
Answer: Its Potency is 9.4 nM (active).

Question: c1cncc(CNc2ccnc(-c3ccc4[nH]ncc4c3)n2)c1 was tested. Which Potency did it give?
Answer: The Potency was 574 nM (active).

Question: How did the Potency turn out when Cc1c(-c2ccnc(NCc3cccnc3)n2)sc(=O)n1C was run?
Answer: The Potency was 87.8 nM (active).

Question: With Cc1nc(CNc2ncnc3ccc(-c4ccc5c(c4)OCO5)cc23)cs1 as the compound, how does the Potency read?
Answer: The Potency was 25 nM (active).

Question: Which Potency does the source give for COc1cccc(-c2ccnc(NCc3ccc(Cl)cc3)n2)c1 here?
Answer: Its Potency is 6810 nM (active).

Question: How did the Potency turn out when O=[N+]([O-])c1cc(Nc2nccc(-c3ccc4c(c3)OCO4)n2)cc(C(F)(F)F)c1 was run?
Answer: Its Potency is 23.1 nM (active).

Question: For Clc1ccc(CNc2nccc(-c3ccc4c(c3)OCO4)n2)cc1Cl, which Potency is on record?
Answer: The Potency was 14.4 nM (active).

Question: For Clc1ccc(CNc2nccc(-c3ccc4cn[nH]c4c3)n2)cc1Cl, which Potency is on record?
Answer: Its Potency is 123 nM (active).

Question: Which Potency does the source give for Cc1c(-c2ccnc(NCc3ccc(Cl)cc3)n2)sc(=O)n1C here?
Answer: Its Potency is 273 nM (active).

Question: How did the Potency turn out when COc1ccc(-c2ccnc(NCc3ccc(Cl)cc3)n2)cc1 was run?
Answer: Its Potency is 319 nM (active).
